Data reported in the supplement of paper PMC3334620.
The full ranking holds about 33,000 sequences; the median of “E-score (-0.5 to 0.5)” is about -0.041, and the highest 2% start at about 0.37. This excerpt belongs to a sample that is enriched for the highest values.

Target: T1, Ecm22 (UniProt Q05958)
T1 sequence: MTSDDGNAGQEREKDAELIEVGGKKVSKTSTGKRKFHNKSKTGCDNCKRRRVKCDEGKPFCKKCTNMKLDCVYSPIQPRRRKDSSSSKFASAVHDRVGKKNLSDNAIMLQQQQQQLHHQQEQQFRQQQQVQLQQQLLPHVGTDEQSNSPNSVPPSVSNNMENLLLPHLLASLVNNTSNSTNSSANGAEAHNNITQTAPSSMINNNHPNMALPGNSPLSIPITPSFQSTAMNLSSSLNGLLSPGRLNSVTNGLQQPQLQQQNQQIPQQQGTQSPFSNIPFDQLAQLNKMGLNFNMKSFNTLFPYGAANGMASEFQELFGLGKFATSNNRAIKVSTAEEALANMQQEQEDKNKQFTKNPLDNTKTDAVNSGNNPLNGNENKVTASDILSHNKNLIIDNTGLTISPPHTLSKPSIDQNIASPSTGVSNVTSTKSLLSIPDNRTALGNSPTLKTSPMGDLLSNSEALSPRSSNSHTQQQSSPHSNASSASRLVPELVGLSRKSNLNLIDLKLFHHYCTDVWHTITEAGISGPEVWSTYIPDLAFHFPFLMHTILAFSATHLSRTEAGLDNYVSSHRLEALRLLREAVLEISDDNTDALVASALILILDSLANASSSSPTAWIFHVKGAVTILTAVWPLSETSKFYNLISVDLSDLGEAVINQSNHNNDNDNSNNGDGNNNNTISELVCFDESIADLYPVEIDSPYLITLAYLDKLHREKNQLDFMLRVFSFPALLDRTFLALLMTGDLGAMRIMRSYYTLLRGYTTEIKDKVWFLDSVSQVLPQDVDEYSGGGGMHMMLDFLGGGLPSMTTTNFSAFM
Test: PBM E-score (8-mer binding enrichment) (E-score (-0.5 to 0.5)); higher = stronger / more preferred TF binding
Conditions: protein concentration: 200 nM; construct: GST-full length
In short: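 Universal all-10-mer Agilent arrays, fresh or stripped once, were converted to double-stranded form by primer extension. GST-tagged yeast transcription factors from PURExpress in vitro transcription/translation, full-length or DNA-binding domain only, were applied at about 100-200 nM and detected with fluorescent anti-GST. After masliner normalisation, the Universal PBM Analysis Suite scored each ungapped eight-base word together with its reverse complement by E-score.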

| Sequence | PBM E-score |
| --- | --- |
| CCATACGG | 0.345 |
| ACGCATCA | 0.0479 |
| CCCGAAGA | 0.0524 |
| TAGAACGA | 0.429 |
| ATGTTACA | -0.0708 |
| CTCTAGAA | -0.201 |
| GACACTCC | -0.0444 |
| CGCGTTTC | 0.0578 |
| ACAAATTC | 0.0192 |
| AGTGTACC | -0.059 |
| CACGAGGC | 0.171 |
| CCACTGCC | -0.0201 |
| AGAGGCGA | -0.00468 |
| GGTCGTCA | 0.0226 |
| ATACGGAG | 0.385 |
| CACGTACA | 0.216 |
| CTTTCGCA | 0.00706 |
| ACCGTACG | 0.385 |
| CCGAGCTA | 0.101 |
| GCCCTATA | -0.00087 |
| AGCGAGCG | 0.345 |
| AAAATACC | 0.0602 |
| CCTCGTAA | 0.446 |
| TCCTACGA | 0.26 |
| ATAAACTA | 0.0319 |

| Sequence | PBM E-score |
| --- | --- |
| CGATATGC | 0.188 |
| CGACGAGC | 0.162 |
| ACCTCGTA | 0.463 |
| ATACGGGC | 0.413 |
| GCGTTTAA | 0.28 |
| CACGACTC | 0.0577 |
| AGTCGTAA | 0.395 |
| AGTACGAT | 0.407 |
| GAACGAGC | 0.483 |
| TCCGAGAA | 0.265 |
| ATACGGCA | 0.404 |
| GGGTACAA | -0.0303 |
| ATTCCGTA | 0.284 |
| GCTAACGA | 0.281 |
| CGCCACTC | -0.016 |
| GACTTTTA | -0.222 |
| GCTTCGGA | 0.121 |
| AGATCGTG | -0.0112 |
| GCCGTTCC | 0.444 |
| CACTCGAA | 0.0641 |
| GCCGTATA | 0.463 |
| GTCCAGCA | -0.169 |
| CGGTTCGC | 0.151 |
| CTGCACTC | -0.104 |
| CCTGTACG | 0.4 |

| Sequence | PBM E-score |
| --- | --- |
| ACCGAAGT | 0.207 |
| AGGAAGGG | -0.211 |
| ACGTTTAA | 0.365 |
| GCGTACAA | 0.243 |
| AGCAAGTG | -0.181 |
| AAAGCCTG | -0.228 |
| TGGTACCA | -0.0735 |
| CATAAACC | -0.0464 |
| TAGGGAAA | -0.0897 |
| ACAAACGA | 0.445 |
| GACGAGAC | 0.029 |
| GCTCTAGA | -0.226 |
| ACGACGGA | 0.388 |
| ACACGAGG | 0.324 |
| TAATCATA | -0.0103 |
| TATGCAGA | 0.0611 |
| CGGAACAA | 0.168 |
| CGTCTAAC | -0.0542 |
| ACGTACCG | 0.301 |
| AAACGGTG | 0.376 |
| CCGACAAA | 0.0481 |
| CGCTTGGC | 0.0372 |
| CCGACGGC | 0.129 |
| ACTTTACG | 0.394 |
| AAAGGCTT | -0.177 |

| Sequence | PBM E-score |
| --- | --- |
| CACGTATA | 0.386 |
| AACATCCG | 0.158 |
| TCGTATCA | 0.463 |
| ATCAACCA | -0.154 |
| GCCTTTAA | -0.198 |
| AGTTCCTA | 0.102 |
| GGAACGCA | 0.23 |
| ATCACAAG | -0.0512 |
| AATCTTTA | -0.0885 |
| CACGAAGG | 0.0498 |
| CCGTACCG | 0.455 |
| CTCGTTGA | 0.277 |
| AGTCGTTG | 0.184 |
| ACTCAGTC | -0.147 |
| CCGGTGGC | -0.135 |
| CGCGGCTA | 0.0813 |
| AAACTGTG | -0.214 |
| CGTCGTAA | 0.446 |
| TATATCGA | 0.131 |
| TGCGAGCA | 0.238 |
| AGTTCCCA | 0.0586 |
| AACGGAGA | 0.18 |
| AGCCTCTC | -0.117 |
| CGTACGGC | 0.385 |
| CCGAGCGG | 0.202 |

| Sequence | PBM E-score |
| --- | --- |
| CGAACGAG | 0.428 |
| CCACGATA | 0.0166 |
| ATCGAGAT | 0.0251 |
| GGGGACCA | -0.259 |
| AGACCGCA | -0.0494 |
| AAACGATG | 0.439 |
| CCACTCGC | 0.184 |
| AGACGGCG | -0.0146 |
| AAGCTTCA | -0.0703 |
| AGTGCTGG | -0.152 |
| ACGAACAA | 0.38 |
| CCTCCTTA | 0.032 |
| GCCTCGGA | 0.175 |
| TCAACGAA | 0.187 |
| CACGAGTC | -0.0272 |
| ACGTCGTC | 0.175 |
| GTACGGTA | 0.385 |
| CGAGCACA | 0.225 |
| CATTCGTA | 0.407 |
| ATTTACGG | 0.31 |
| CCGTAAGA | 0.164 |
| ACCGAATA | 0.18 |
| AGTTCCAC | 0.0665 |
| GACTCGTA | 0.455 |
| CGGTATAA | 0.161 |

| Sequence | PBM E-score |
| --- | --- |
| CCGAACAA | 0.127 |
| CTCTCGAA | -0.0852 |
| ACTCCGTG | -0.233 |
| TCGAGGAA | 0.101 |
| CCCTGATA | -0.194 |
| AACGTACC | 0.297 |
| ACCCGTAC | 0.374 |
| GTTCGTAA | 0.427 |
| AATACGGG | 0.229 |
| GGCGCCCA | -0.0786 |
| GAATTGTC | -0.0741 |
| ACACTCCT | -0.163 |
| ATAACGGC | 0.146 |
| CAAACGTA | 0.186 |
| CACGACAA | 0.09 |
| CGTACCAA | 0.444 |
| CATGCAAC | 0.0872 |
| ATACGGAA | 0.374 |
| GCCGTAGC | 0.163 |
| ACGGAACG | 0.442 |
| AGTTCCCC | -0.0578 |
| CAGATGGA | 0.0554 |
| AGTACCAT | 0.0273 |
| CGCGAGAG | 0.233 |
| ACTTTGTG | 0.118 |

| Sequence | PBM E-score |
| --- | --- |
| ATCTGCAC | -0.117 |
| AACGATAC | 0.389 |
| CACGAGAA | 0.143 |
| AACGTATT | 0.229 |
| AGAGTCAG | -0.111 |
| CTCGCTCA | 0.358 |
| CCGACGGA | 0.0916 |
| GGTATACA | -0.21 |
| GCGAAATA | 0.0791 |
| CATACGAC | 0.451 |
| TCTCCTAA | -0.203 |
| GCTAGCCC | -0.379 |
| CAGTCGTC | -0.109 |
| CGAAACCA | 0.28 |
| GGAGCGAC | 0.339 |
| AGTTCTTG | -0.0776 |
| ACGGGAGA | 0.0694 |
| CGCTCGTA | 0.467 |
| ACGAACAG | 0.282 |
| CTTTACGC | 0.211 |
| AAGCGTTA | 0.00424 |
| CAACAACG | 0.209 |
